# ATXN2 expr inh – ATXN2 expression inhibition; HEK-293 ATXN2-luciferase reporter, luminescence, 24 h; Potency, µM (series often up to 57 µM), for inactives: top-dose activity change, negative = inhibition, usual class: inhibitors; 0.72% of 360,000 active; AID 1745845; note: potency is the fitted concentration of half-maximal effect; % is set by controls: 0 for no effect and ±100 for the full control effect; nearly all actives have a fitted effect of over 55% in size
#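 qHTS (up to 57 uM final) was run with 24 h compound exposure of reporter cells at 37 °C. Each well was multiplexed: SteadyGlo luminescence measured ATXN2-luciferase expression after a fluorogenic Gly-Phe-AFC viability readout (25 uM final).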
# IL1B secr inh – inhibitors of inflammasome signaling (IL-1 beta secretion) | activity change, % at 57.5 µM | THP-1 LPS/ATP IL-1B secretion, AlphaLISA, 16 h; active compounds read low | 4.7% of 360,000 active; in the data active = activity change below about -50%; inconclusive = mostly about -30% to -49%; note: % is set by controls: 0 for no effect and ±100 for the full control effect
#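 Secreted IL-1B measured by AlphaLISA bead assay after 16 h compound exposure of THP-1 cells; compounds (final up to 57.5 uM) added 1 h before LPS (250 ng/mL) and ATP (1.25 mM) stimulation; lower signal means less secretion.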
# MCF10A rerep – DNA re-replication induction in MCF 10a cells; MCF 10A DNA re-replication, Hoechst nuclear intensity, 48 h; Potency, µM (top dose mostly 46.1 µM), without a hit: at the top dose activity, positive = re-replication, usual class: activators; 2.9% of 350,000 active; note: potency is the fitted concentration of half-maximal effect; % of control where 0% means no effect; nearly all actives have a fitted effect of over 50% in size
# SW480 rereplic – induces DNA re-replication in SW480 colon adenocarcinoma cells. SW480 DNA re-replication, Hoechst DNA content imaging, 48 h. Potency, µM (series often up to 46.1 µM), for inactives: top-dose re-replication activation, usual class: activators. 1.8% of 340,000 active; note: potency is the fitted concentration of half-maximal effect; % of control where 0% means no effect; nearly all actives have a fitted effect of over 55% in size
#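 Hoechst fluorescence of nuclei (405 nm excitation, 500-530 nm emission) measured by plate-scanning imager after 48 hr compound exposure at 37 C; re-replication scored as increased number of nuclei with elevated intensity.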
# S2 tox – reduces viability in counter-screen for ATXN expression inhibitors. Potency, µM (series often up to 56.7 µM), hits mostly cytotoxic. AID 651635. 0.49% of 400,000 active. S2 cells (HEK-293 line with an ATXN2-luciferase reporter) viability, CellTiter-Fluor protease fluorescence, 24 h; note: potency is the fitted concentration of half-maximal effect; nearly all actives have a fitted effect of over 40% in size
# PINK1 expr mod – PINK1 expression modulation | PINK1 immunofluorescence, high-content cytometry, 24 h | Potency, µM (highest dose often 76.6 µM), inactives show at the top dose activation (PINK1 increase), actives largely listed as activators | 0.2% of 410,000 active | AID 624263; active = well fitted activation curve with a large enough effect; inconclusive = small, poorly fitted or top-dose-only effect; cell line not stated here; note: potency is the fitted concentration of half-maximal effect; % of control where 0% means no effect; nearly all actives have a fitted effect of over 65% in size
#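 PINK1 protein, normally rapidly degraded, was detected by immunofluorescence after 24 hour compound treatment of a stable cell line. Titration data (5 concentrations) came from laser-scanning cytometry, with CCCP-treated wells as controls.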
# An asterisk follows results filed as active; i = inactive; ? = inconclusive; . = not tested or not shown; [ ] = remark or other dose. Shown are actives, neighbours in structure and some others; about 7.1% of the full set was active somewhere. Unless noted, calls come from the whole dose curve; as a rule, active = well fitted curve in the direction sought with a large enough effect; inconclusive = small, poorly fitted or top-dose-only effect, or another doubt; inactive = no such curve, though single readings can be large; an effect the other way counts as inactive or inconclusive.
SMILES,ATXN2 expr inh,IL1B secr inh,MCF10A rerep,SW480 rereplic,S2 tox,PINK1 expr mod
COc1ccc(C(=O)/C=C/C(=O)N(CC(=O)NC2CCCCC2)Cc2cccs2)c(O)c1,?,-100*,18µM*,?,27µM*,-1%
CC(C)(C)c1ccc(C(=O)N2CCC(=O)N([C@H](COCc3ccccc3)Cc3ccccc3)CC2)cc1,32µM*,?,.,.,.,-1%
CCC(=O)N1CCCc2cc(S(=O)(=O)N3CCC(C(=O)NC4CCC(C)CC4)CC3)ccc21 (centres undefined),-5%,.,.,.,i,-1%
COc1ccc(N=C2SCC(=O)N2CCc2ccc(OC)c(OC)c2)cc1,-35%,-11,14%,-4%,i,0%
O=C(CSc1nc2ccccc2n1CC(=O)N1CCCC1)N1CCN(C(=O)c2ccco2)CC1,-17%,?,-51%,24%,i,.
CCC(CC)c1nnc(NC(=O)c2ccc([N+](=O)[O-])cc2)s1,18%,0,-1%,-5%,i,2%
COc1ccccc1C(=O)N1c2ccccc2Sc2ccccc21,-1%,12,23µM*,?,i,-2%
NNc1ccccc1C(F)(F)F,55%,12,2%,8%,i,1%
O=S(=O)(c1ccc(N2CCN(S(=O)(=O)c3ccccc3)CC2)nc1)N1CCCC1,-11%,-1,5%,-3%,i,6%
COc1ccc(F)cc1S(=O)(=O)NCC(c1ccco1)S(=O)(=O)c1ccc(F)cc1 (centres undefined),.,.,.,.,.,0%
COC(=O)c1nc(N2CCN(S(=O)(=O)c3ccc(C)cc3)CC2)c2ccccc2n1,.,.,.,.,.,0%
CCN(CC)C(=O)CSc1nnc(-c2ccccc2)o1,8%,-2,5.2µM*,?,i,-3%[38.3 µM]
Cc1ccc(/C=C(\C#N)C(=O)N2CCCC2)c(C)c1,26%,-87*,8%,-1%,i,3%
COc1ccc(-n2c(C)nc3cc(C(=O)NC4CCCC4)ccc32)cc1,-3%,.,.,.,i,0%
OCC1OC(n2cnc3c(NCc4ccccc4O)ncnc32)C(O)C1O (centres undefined),?,-86*,?,2.3µM*,?,-7%
CC(C)(Cc1ccc(O)cc1)NC(=O)CC(=O)N/N=C/c1ccc(Cl)cc1,-34%,-4,13µM*,?,i,15%
COc1ccc(CNC(=O)c2csc(Cc3ccc(OC)cc3)n2)cc1,-6%,-20,2%,?,i,-1%
Cc1ccc(S(=O)(=O)N2CCN(c3ccnc4cc(Cl)ccc34)CC2)cc1C,-33%,?,2%,0%,i,3%
COc1ccc(N(CC(=O)Nc2ccc(F)cc2)S(=O)(=O)c2ccccc2[N+](=O)[O-])c(OC)c1,1%,-60*,10%,-5%,i,0%
Cc1ccc(OCCOC(=O)c2c(-c3ccccc3)noc2C)cc1,-8%,2,?,99%,i,5%
Cn1c(=O)c2c(ncn2CC(=O)Nc2cc(S(=O)(=O)N3CCCCC3)ccc2O)n(C)c1=O,-1%,14,-2%,-12%,i,0%
FC(F)Oc1ccc(-n2cc(-c3ccccc3)[n+]3c2CCCCC3)cc1,-18%,-23,-2%,-11%,i,2%
CCOc1ccc(NC(=O)Cn2c(=O)n(CCc3ccccc3)c(=O)c3c4c(sc32)CN(C(C)=O)CC4)cc1,-20%,.,.,.,i,1%
COc1ccccc1C(=O)Nc1nnc(SCC(=O)NCc2ccco2)s1,3%,-22,0%,21µM*,i,4%
CCN(c1ccc(OC)cc1)S(=O)(=O)c1ccc2c(c1)CCN2C(=O)CCC(=O)O,2%,-3,0%,?,i,-3%[38.3 µM]
SMILES,ATXN2 expr inh,IL1B secr inh,MCF10A rerep,SW480 rereplic,S2 tox,PINK1 expr mod
CCOc1ccccc1CN1CCCC(c2nc(C)ncc2-c2ccc(F)cc2)C1 (centres undefined),.,.,.,.,i,0%
CCc1nc2sc3c(c2c(=O)n1N)CC(C)(C)OC3,11%,?,2%,-9%,i,0%
CN(CC(=O)NC(=O)NC1CCCCC1)CC(=O)Nc1ccc(OC(F)(F)F)cc1,10%,-70*,16%,1%,i,3%
Cc1ccc(OCC(=O)Nc2cccc(S(=O)(=O)N3CCCCC3)c2)c([N+](=O)[O-])n1,-6%,26,-1%,1%,i,0%
Cc1cc(C)nc(N/C(=N\S(=O)(=O)Cc2ccccc2)Nc2ccccc2Br)n1,4%,-8,4.1µM*,?,?,-2%
Cc1nnc(NC(=O)C2CCCO2)s1 (centres undefined),-3%,17,-1%,-1%,i,-1%
CCCc1nn2c(=O)cc(COC(=O)c3cccc(NC(=O)c4ccc(OCC)cc4)c3)nc2s1,.,.,.,.,.,1%
CC(C)CC(N)c1csc(NC(=O)c2cc(C(C)(C)C)nn2Cc2ccccc2)n1 (centres undefined),?,-114*,.,.,.,-1%
CN(CCNC(=O)c1cc2c(=O)n(C)c3ccccc3c2n1C)Cc1ccccc1,-36%,?,21µM*,3%,i,10%
CC(C)NC(=O)N1CCN(S(=O)(=O)c2ccc3c(ccn3C)c2)CC1,12%,.,.,.,i,0%
NC(CO)c1csc(NC(=O)Nc2cccc(Cl)c2)n1 (centres undefined),11%,0,.,.,i,-1%
O=[N+]([O-])c1ccc(N2CCN(c3ccccn3)CC2)c(Cl)c1,36%,-59*,17%,0%,i,-1%
Cc1cc(=O)[nH]c(SCCOc2ccc3c(c2)CCC3)n1,20%,31,?,1.8µM*,i,1%[38.3 µM]
COC(=O)c1ccc(NC(=O)CC2C(=O)N(c3ccccc3)C(=O)N2Cc2cccs2)cc1 (centres undefined),.,.,.,.,.,2%
O=C(NCC(c1cccs1)N1CCOCC1)c1cnc(Cl)c(Cl)c1 (centres undefined),?,-98*,18%,?,?,6%
Cc1cc(C)n(CC(C)C(=O)O)n1 (centres undefined),-31%,-79*,24%,?,i,1%
COc1ccccc1C(=O)Nc1nnc(CCc2ccccc2)s1,-7%,-28,?,6.5µM*,i,3%
Cc1ccc(/C=C/C(=O)NC2CCCCCCC2)o1,32%,-104*,?,23µM*,i,7%
CN1CCN(C(=O)CCN2C(=O)c3ccccc3S2(=O)=O)CC1,3%,3,-6%,4%,i,2%
CCN1CCN(c2cc(C)nc(-c3ccccc3O)n2)CC1,-25%,-69*,6%,-5%,i,1%
Cc1ccc(-c2nc(NC(=O)c3nn(C)cc3[N+](=O)[O-])sc2C)cc1,?,-111*,?,1%,?,-3%
Cc1ccccc1OCC(=O)Nc1sc2c(c1C#N)CC(C)(C)NC2(C)C,-22%,-10,21µM*,?,i,2%
CCOc1ccc(N2C(=O)CNC2=S)cc1,9%,5,?,-2%,i,2%
CCN(CC)CCCn1c2c(c(SCC(=O)Nc3nc4ccccc4s3)nc1=O)CCC2,3%,-51*,4%,-1%,i,2%
CCCC[C@@H]1Cc2[nH][nH]c(=O)c2[C@H](c2ccc(C(C)C)cc2)O1,10%,-65*,.,.,i,2%

# Screens deposited in PubChem BioAssay by National Center for Advancing Translational Sciences (NCATS).
